Measurements reported in the supplement of paper PMC6555819.

Key:
Assay in all cases: PBM binding z-score (relative to random genomic background probes); higher = stronger binding; sequences stand for … in GC…GCGATTGACAGCGTAGAATGAAGG
[1] = tested on: FXR:RXRa (NR concentration 270 nM, RXRa partner concentration 90 nM)
Summary of the method: (§1)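 For binding z-scores, the reference was random background probes on custom Agilent 4×180K protein-binding microarrays. These arrays were incubated 1 h with ligand-free nuclear receptor dimers in PBS pH 7.4, 2% milk, 0.02% Triton X-100, 1 mM DTT, 0.2 mg/mL BSA and 0.4 mg/ml salmon testes DNA. Fluorescence was scanned after antibody detection of each partner (one per run) and regression-normalized.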

[2] = tested on: LXRa:RXRa (NR concentration 270 nM, RXRa partner concentration 90 nM)
Summary of the method: as §1

[3] = tested on: LXRa homodimer (NR concentration 270 nM)
Summary of the method: as §1

[4] = tested on: LXRb:RXRa (NR concentration 270 nM, RXRa partner concentration 90 nM)
Summary of the method: as §1

[5] = tested on: PPARa:RXRa (NR concentration 270 nM, RXRa partner concentration 90 nM)
Summary of the method: as §1

[6] = tested on: PPARg:RXRa (NR concentration 180 nM, RXRa partner concentration 90 nM)
Summary of the method: as §1

[7] = tested on: PPARg:RXRa 270nM:90nM, anti-RXR (NR concentration 270 nM, RXRa partner concentration 90 nM)
Summary of the method: as §1

[8] = tested on: PPARg:RXRa 30nM:10nM, anti-RXR (NR concentration 30 nM, RXRa partner concentration 10 nM)
Summary of the method: as §1

[9] = tested on: PPARg:RXRa 90nM:30nM, anti-RXR (NR concentration 90 nM, RXRa partner concentration 30 nM)
Summary of the method: as §1

Sequence	PBM binding z-score [1]	PBM binding z-score [2]	PBM binding z-score [3]	PBM binding z-score [4]	PBM binding z-score [5]	PBM binding z-score [6]	PBM binding z-score [7]	PBM binding z-score [8]	PBM binding z-score [9]
TCGAGTAGGTTACGAGGGCATTCAGGGATGAAGA	0.963	1.16	-0.0456	0.518	2.58	3.58	3.11	1.61	2.6
CTATGTAGGTTAAGGGTGTCATTCAGTTTGAAAG	0.954	1.2	0.0163	1.33	4.61	8.17	7.44	6.35	8.04
CCGAGTAGGTTTCGAGGGGGCATTCAGTGCGAAT	1.41	2.96	1.18	4.53	2.37	-0.183	1.67	0.107	1.44
TCGAGTAGGTTACGGGGGCATACAGGGATGAAGA	2.72	2.52	0.664	4.86	4.48	6.1	5.69	3.56	5.05
TCGAGTAGGTTACGGGGGCATTCGGGGATGAAGA	3.14	3.56	0.662	5.09	4.28	6.03	5.81	3.14	4.8
TCGAGTAGGTTACGGGGGGATTCAGGGATGAAGA	2.95	2.87	1.21	5.21	3.11	5.11	4.06	3.29	4.14
CTATGTAGCTTAAGGGGGTCATTCAGTTTGAAAG	4.38	4.44	3.06	6.2	5.27	3.24	4.6	2.16	3.67
CCGAGTAGGTTACGAGGGGGCCTTCAGTGCGAAT	0.952	2.66	0.0596	3.94	2.44	1.5	2.53	0.553	1.8
TCGAGTAGGTTACGGGAGCATTCAGGGATGAAGA	0.293	0.0567	-0.651	0.0342	1.82	1.59	2.09	1.25	1.7
TCGAGTAGGTTACGGGGCCATTCAGGGATGAAGA	0.993	0.505	-0.236	0.939	2.58	3.24	3.52	1.65	2.58
CTATGTACGTTAAGGGGGTCATTCAGTTTGAAAG	4.34	4.93	2.68	6.5	5.53	3.31	5.19	3.25	4.57
CTATGTAGGTTAAGGGGTTCATTCAGTTTGAAAG	2.03	3.21	2.34	3.8	4.75	7.11	6.53	4.01	6.09
CCGAGTAGGATACGAGGGGGCATTCAGTGCGAAT	0.863	1.35	0.542	3.08	1.75	0.323	1.47	0.0307	1.08
TCGAGTCGGTTACGGGGGCATTCAGGGATGAAGA	1.7	1.82	0.317	4	2.75	1.46	2.62	1.58	2.15
CTCTGTAGGTTAAGGGGGTCATTCAGTTTGAAAG	5.36	5.1	3.51	6.33	5.68	6.59	6.91	4.4	6.57
